Source: PubChem (National Center for Advancing Translational Sciences (NCATS))
The list is not random: actives were taken first. Their share in the collection is about 1.2%.
HttQ103 aggreg = mutant huntingtin aggregation inhibition. 220,000 tested, 1.1% active. AID 1688. Potency, µM (highest dose often 46.1 µM), hits mostly inhibitors. PC12 HttQ103-GFP aggregates, Acumen cytometry, 40 h; also: nearly all actives have a fitted effect of over 60% in size
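Ecdysone-promoter PC12 model expressing HTT exon 1 Q103 fused to GFP, induced by tebufenozide at 100 nM final. Compounds titrated; aggregates sized 1–25 µm scored on a 488 nm laser cytometer.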
GLA inh pH 4.5 = inhibitors of human alpha-galactosidase A at pH 4.5; P06280; purified enzyme, 4-MU-alpha-Gal fluorescence, pH 4.5; activity change, negative = inhibition, % at 105 µM; 230,000 tested, under 10 active; AID 1467
Target sequence (P06280 whole entry, looked up): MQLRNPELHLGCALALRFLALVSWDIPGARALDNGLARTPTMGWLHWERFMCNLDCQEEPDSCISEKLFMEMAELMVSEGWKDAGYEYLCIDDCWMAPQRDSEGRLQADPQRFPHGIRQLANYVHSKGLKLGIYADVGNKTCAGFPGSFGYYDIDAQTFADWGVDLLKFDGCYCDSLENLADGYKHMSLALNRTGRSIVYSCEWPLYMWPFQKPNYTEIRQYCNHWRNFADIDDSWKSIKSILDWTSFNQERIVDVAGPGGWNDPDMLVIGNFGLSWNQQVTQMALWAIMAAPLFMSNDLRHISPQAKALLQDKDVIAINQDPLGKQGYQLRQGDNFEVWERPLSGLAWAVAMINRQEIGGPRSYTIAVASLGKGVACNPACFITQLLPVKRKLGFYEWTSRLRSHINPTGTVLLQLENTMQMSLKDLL
aGal spleen mod = inhibits or activates alpha-galactosidase in human spleen homogenate; P06280; human spleen homogenate, 4MU-alpha-Gal fluorescence, 40 min; Potency, µM (doses to about 80 µM), usual class: inhibitors; 240,000 tested, 0.008% active; AID 2107
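Human spleen homogenate (1 ug) as enzyme source, 4-methylumbelliferyl-alpha-D-galactopyranoside 1 mM final, citrate/phosphate pH 5.0 with 0.01% Tween-20. Compounds 40 min at 37C, NaOH/glycine stop; fluorescence Ex 365/Em 440, Hill-fit AC50.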
HTT ATP protect = protects HTT-Q103 PC12 cells, measured by ATP. Potency, µM (doses to about 56.4 µM), most hits filed as activators. 230,000 tested, 0.14% active. PC12 HTT-Q103 induced, cytoprotection, ATP luminescence, 40 h; also: nearly all actives have a fitted effect of over 45% in size
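Compounds added alongside 100 nM tebufenozide, which induces toxic Q103 huntingtin exon 1-GFP in stable PC12 cells; surviving cells quantified by luminescent ATP measurement. Medium: phenol red-free DMEM, 5% equine and 5% calf serum.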
Hits are given with their value; n = inactive; u = inconclusive; x = not tested or not shown; ! = not active in a repeat; [ ] = another dose, or the depositor's remark. Calls follow the shape of the dose curve; as a rule, active = well fitted curve in the direction sought with a large enough effect; inconclusive = small, poorly fitted or top-dose-only effect, or another doubt; inactive = no such curve, though single readings can be large; an effect the other way counts as inactive or inconclusive.

SMILES	HttQ103 aggreg	GLA inh pH 4.5	aGal spleen mod	HTT ATP protect
COc1cc2nc(N3CC=[N+](C(=O)c4ccco4)CC3)nc(N)c2cc1OC	x	x	x	n[1.9 µM]
COc1cccc(N2CCN(c3ncnc4c3[nH]c3ccccc34)CC2C)c1 (configuration not stated)	11.2µM	n	n	n[10 µM]
CC(C)(C)c1ccc(-c2nnc(SCCC#N)n2C2CCCC2)cc1	11µM	n	n	n[1.9 µM]
C/C(=N\NC(=O)c1ccncc1)c1cc2ccccc2oc1=O	u	n	n	n[10 µM]
C[C@@H](CN(C)C)CN1c2ccccc2CCc2ccccc21	n	n	n	n
CCNc1ncc2nc(-c3cn(C)c4ccccc34)c(=O)n(Cc3ccc(F)cc3)c2n1	x	x	n	25µM
Cn1c(=O)n(CC(=O)N2CCN(c3nnc(-c4ccccc4)c4ccccc34)CC2)c2ccccc21	14.1µM	n	n	n[10 µM]
N[C@@H](COC(c1cccc(F)c1)c1ccccc1OCc1ccccc1)C(=O)O (some centres not stated)	x	x	n	x
Cc1ccc2nc(-c3ccc(NS(=O)(=O)c4ccc(F)c(F)c4)cc3)sc2c1	2.8µM	u	n	n[10 µM]
CCSc1ccc2cc(OC)ccc2[n+]1CC	8.9µM	n	n	n
c1ccc(-c2nc3nonc3nc2-c2ccccc2)cc1	3.16µM	n	n	n
O=C1NCCN1c1ncc([N+](=O)[O-])s1	n	n	n	0.0891µM
CCN1/C(=C/C(=O)c2ccco2)Sc2ccccc21	u	n	n	n
c1ccc2c(c1)[nH]c1c(N3CCC4(CC3)OCCO4)ncnc12	12.6µM	n	n	n
Cc1cc(O)c(C)c2sc(N)nc12	x	x	n	x
COc1ccc(OC)c(S(=O)(=O)n2cnc3cc(C)c(C)cc32)c1	n	n	n	n
Cc1ccc(S(=O)(=O)Nc2ccc3nc(C)sc3c2)cc1	14µM	n	n	n
CC1CC=CC2C1C(=O)N(Cc1ccccc1)C2c1ccc(F)c(/C=C/c2ccccc2)c1 (configuration not stated)	x	x	n	x
CCCOC(=O)c1ccccc1O	n	x	x	n
COc1ccc(-n2c(C)cc(C(=O)CSc3ccc(NC(C)=O)cc3)c2C)cc1	13µM	n	n	n[10 µM]
CCc1ccc(/C=c2\s/c(=C\C(=O)C(C)(C)C)[nH]c2=O)cc1	14.1µM	n	n	n
CC(=O)Nc1nnc(-c2ccc3c(c2)CCCC3)o1	n	n	n	n
O=C1C2C3C=CC(C3)C2C(=O)N1/N=C/c1cc(Br)cc([N+](=O)[O-])c1O (configuration not stated)	12.6µM	n	n	n[10 µM]
COC(=O)C/C=C/C(C)C(OC)c1ccccc1Br (configuration not stated)	x	x	n[17.5 µM]	n[10 µM]
COc1cccc(-c2nnc(NC(=O)c3ccc(S(=O)(=O)N4CCOCC4)cc3)o2)c1	10µM	n	n	n
SMILES	HttQ103 aggreg	GLA inh pH 4.5	aGal spleen mod	HTT ATP protect
C/C(=N\NC(=O)c1ccccc1)c1ccc(-n2ccnc2)cc1	n	n	n	n[10 µM]
CCOc1ccccc1C1CC(=O)NC2=C1C(=O)CC(C)(C)C2 (configuration not stated)	35.5µM	n	n	n
Cc1sc2ncn(CCn3cnc4sc(C)c(C)c4c3=O)c(=O)c2c1C	0.45µM	n	n	n
COC(=O)[C@@H]1[C@H]2C[C@H]3c4[nH]c5ccccc5c4CCN3C[C@H]2CC[C@@H]1O	x	x	n	n
CCCSc1nsc(NC(=O)CC)n1	n[9.22 µM]	n	n	n[10 µM]
O=C(Nc1ccc(Br)cc1Cl)NC1CC1	18µM	n	n	n
O=C(NCc1ccco1)c1nc2c(nnn2Cc2cccc(Cl)c2)c(=O)[nH]1	n	n	n	4.5µM
CC1CCN(S(=O)(=O)c2ccc3c(c2)C(=NO)c2cc(S(=O)(=O)N4CCC(C)CC4)ccc2-3)CC1	3.16µM	n	n	n
Cc1nn(-c2ccccc2)c(N)c1Sc1ccccc1[N+](=O)[O-]	3.5µM	n	n	n[10 µM]
Cn1c(=O)c2cc(S(=O)(=O)N3CCOCC3)ccc2n(C)c1=O	n	n	n	16µM
Cc1c(C(=O)NCCO)[n+](=O)c2ccccc2n1[O-]	n	x	x	n
COCCCNc1c2c3c(cccc3[nH]c1=O)C(=O)c1ccccc1-2	10µM	n	n	n
CCN1/C(=C/C=C/c2oc3ccc(-c4ccccc4)cc3[n+]2CC)Oc2ccc(-c3ccccc3)cc21	0.355µM	n	n	n[10 µM]
O=C(NCCc1c[nH]c2ccccc12)c1ccccc1O	x	x	n	x
O=C(c1ccc(S(=O)(=O)Cc2cc(F)ccc2F)c([N+](=O)[O-])c1)N1CCCC1	15.8µM	n	n	n
CN1\C(=C/C=C/C=C/C=[N+](C)C)C(C)(C)c2ccccc21	10µM	n	n	n
O=C1NCCCc2c1oc1ccc(O)cc21	22µM	n	n	n
Cn1cc(-c2nc3cnc(N4CCNCC4)nc3n(Cc3ccc(F)cc3)c2=O)c2ccccc21	x	x	n	n
O=Nc1ccc(Nc2ccccc2)cc1	x	x	n	u
CC(C)(C)OC(=O)NCC(=O)Oc1cc2oc(=O)cc(-c3ccccc3)c2cc1Cl	3.98µM	n	n	n[10 µM]
CCOC(=O)c1nnc(-c2ccc(C)cc2)nc1Oc1ccc(Cl)cc1Cl	n	n	n	n
C/C(=N/NC(=O)c1ccncc1)c1cc2ccc(O)cc2oc1=O	12.6µM	u	u	n[10 µM]
CSCC[C@H](NC(=O)[C@@H]1CCCN1C(=O)[C@H](CCCN=C(N)N)NC(=O)[C@H](CC(C)C)NC(=O)[C@@H]1CCCN1C(=O)[C@@H](NC(=O)[C@@H](N)CCC(N)=O)C(C)C)C(=O)N[C@H](C(=O)N[C@@H](Cc1ccc(O)cc1)C(=O)N[C@@H](CCCCN)C(=O)O)[C@@H](C)O	x	x	n	x
COc1ccc(NC(=S)N(CCCN2CCOCC2)Cc2cn(C)c3ccccc23)cc1	u	n	n	n[10 µM]
O=C(O)CCCC[C@@H]1SC[C@H]2NC(=O)N[C@H]12	x	x	x	n
SMILES	HttQ103 aggreg	GLA inh pH 4.5	aGal spleen mod	HTT ATP protect
O=C(NNC(=S)NC1CCCCC1)c1ccccc1O	10µM	n	n	n
C/C(=C\c1ccco1)C1C(C#N)=C(N)Oc2n[nH]c(-c3ccc(C)cc3)c21 (configuration not stated)	n	n	n	3.55µM
C=CCc1cccc(/C=C/c2cc(=O)c3ccccc3[nH]2)c1O	3.16µM	n	n	n[10 µM]
CCCC(=O)NC(c1ccco1)c1cc(Cl)c2cccnc2c1O (configuration not stated)	u	n	n	n
CCCCCCCCCCCCCCCCCCCCCC(=O)Nc1ccn([C@@H]2O[C@H](CO)[C@@H](O)[C@@H]2O)c(=O)n1	n	x	x	n
CC(C)=CCC/C(C)=C/CO/N=C1/C[C@@H](O)[C@@H](O)[C@@H]2[C@@H]3C(=O)N(Cc4ccccc4)C(=O)[C@H]3CC[C@@H]12	x	x	n[17.5 µM]	u
O=[N+]([O-])c1cc(CN2CCN(c3cccc(C(F)(F)F)c3)CC2)c2cccnc2c1O	8.91µM	n	n	n
